Results reported in PubChem BioAssay AID612 (The Scripps Research Institute Molecular Screening Center, 2007).
The whole screen tested about 62,000 compounds, of which about 420 (0.68%) were called active. Shown is part of a subset that was picked to be rich in actives. Values without a mark were called inactive.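 How the source made its calls: active means inhibition above the mean of all tested compounds plus 3 SD (cut at about 43% in these data); inactive means the rest.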

Target: 5-hydroxytryptamine receptor 1A (Homo sapiens) (UniProt P08908)
Sequence (P08908 whole entry, looked up): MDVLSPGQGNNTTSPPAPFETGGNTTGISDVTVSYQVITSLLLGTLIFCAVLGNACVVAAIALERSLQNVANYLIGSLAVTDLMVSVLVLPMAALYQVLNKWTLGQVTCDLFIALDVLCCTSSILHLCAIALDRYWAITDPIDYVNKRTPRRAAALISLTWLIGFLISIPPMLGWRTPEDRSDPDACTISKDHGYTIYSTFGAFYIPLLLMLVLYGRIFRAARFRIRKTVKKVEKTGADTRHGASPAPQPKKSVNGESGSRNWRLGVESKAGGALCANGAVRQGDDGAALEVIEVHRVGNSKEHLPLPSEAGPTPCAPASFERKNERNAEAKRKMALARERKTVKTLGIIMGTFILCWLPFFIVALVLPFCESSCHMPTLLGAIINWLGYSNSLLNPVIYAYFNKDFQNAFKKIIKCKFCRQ
Test: blockade of serotonin HTR1A receptor – cell-based, CHO, Ga15 NFAT-bla reporter, primary screen (AID 612);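 further: receptor stimulated by 5-CT agonist at 100 nM near EC80; beta-lactamase reporter measured by ratiometric fluorescence of a cleavable substrate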
Conditions: CHO 5-HT1a Ga15 NFAT-bla reporter, antagonist mode; at 10 µM; active compounds read high

Row | Structure (SMILES) | inhibition
1 | CC(=NC1CCN(Cc2ccccc2)CC1)c1c(O)[nH]c(=O)[nH]c1=O | -6.7%
2 | O=C(NC1=NCCS1)c1ccc(Cl)s1 | 10.2%
3 | Cc1ccccc1Nc1nc(N)nc(CN2CCN(c3ccccn3)CC2)n1 | 2%
4 | CSCC[C@H](NC(=O)NCc1cccs1)C(=O)O | 4.7%
5 | Nc1ccc(-c2nnc(-c3ccc(-c4ccccc4)cc3)o2)cc1 | 62.6% (active)
6 | Cc1cccc(NC(=O)c2ccccc2NC(=O)C(C)(C)C)n1 | 1.6%
7 | CC(=O)c1sc2nc(SCC(=O)N3CCCCC3)[nH]c(=O)c2c1C | -6.6%
8 | O=C(CC(NS(=O)(=O)c1ccc(Cl)cc1)c1ccco1)NC1CCCC1 (configuration not stated) | 7.3%
9 | O=S(=O)(Nc1ccccc1N1CCOCC1)c1ccc(Cl)s1 | 4.3%
10 | CCCOc1ccccc1C1CC(=O)Nc2cc3c(cc21)OCO3 (configuration not stated) | 54.2% (active)
11 | Cc1cccc2nc(CNc3ccc(F)cc3)cn12 | -11.2%
12 | COc1ccc(CCN(C)C(=O)C2CCCN(Cc3ccc(OC)c(OC)c3)C2)cc1OC (configuration not stated) | 14.7%
13 | O=C(Nn1cc(C(=O)N2CCN(c3ccccc3F)CC2)c2ccccc2c1=O)c1cnccn1 | 0.3%
14 | CN1CCN(S(=O)(=O)c2ccc(NC(=O)C3CCCO3)cc2)CC1 (configuration not stated) | -0.1%
15 | CCCC(=O)Nc1ccc(Cl)c(NC(=O)c2ccc(Br)o2)c1 | -5.8%
16 | Clc1ccc(C=NC23CN4CN(CN(C4)C2)C3)cc1 | -6.9%
17 | O=C(CN1CCOCC1)Nc1c2c(nc3c1CCC3)CCC2 | 2.1%
18 | CCOC(=O)C1CCCN(C(=O)CN(c2ccc(OC)cc2)S(=O)(=O)c2c(C)noc2C)C1 (configuration not stated) | -9.3%
19 | CN=C1SC(C(=O)O)CC(=O)N1C (configuration not stated) | 3.6%
20 | COc1ccc(C2OC(=O)CC2C(=O)NC(C)C)cc1 (configuration not stated) | -3.4%
21 | CCN(CC)S(=O)(=O)c1cccc(C(=O)Nc2ccccc2)c1 | 16.2%
22 | COc1nc(NCc2ccc(Cl)cc2)nc(OC)n1 | -1.3%
23 | COCCOC(=O)C1=C(C)N=c2s/c(=C\c3cccs3)c(=O)n2C1c1cccs1 (configuration not stated) | 6.2%
24 | Cc1noc(C)c1S(=O)(=O)NCCc1ccc(S(N)(=O)=O)cc1 | -7.6%
25 | c1ccc(-c2cn3cccnc3n2)cc1 | -0.3%

Row | Structure (SMILES) | inhibition
26 | COc1cc2c(cc1OC)C(c1ccc(C)o1)CC(=O)N2 (configuration not stated) | 30.2%
27 | Fc1ccc2nc(Nc3nc4c(s3)CCCC4)sc2c1 | 16.8%
28 | CCOC(=O)C1(Cc2ccc(O)cc2)NC(c2ccccc2F)C2C(=O)N(C)C(=O)C21 (configuration not stated) | 6.2%
29 | CCN1CCN(c2c(Cl)cccc2NC(=O)c2ccc(Br)o2)CC1 | 63.5% (active)
30 | COc1ccccc1-c1nc(C(F)(F)F)c(OC)o1 | 3.7%
31 | COc1ccc(C(=O)N2CCC(C(=O)Nc3cccc(C)c3)CC2)cc1OC | -2.1%
32 | CCn1nnc(NC(=O)c2cc(Cl)c(OC)c(Cl)c2)n1 | -4.7%
33 | CN(C)CCCn1c(N)c(C#N)c2nc(C#N)c(C#N)nc21 | -28.3%
34 | COC(=O)c1ccc(/C=N\n2c(C)nnc2C)cc1 | 0.3%
35 | Cc1cc(C)n(-c2ccc(Cl)c(C(=O)O)n2)n1 | -12.6%
36 | Cc1oc2nc(SCC(=O)NCc3cccnc3)nc(N)c2c1C | 5.1%
37 | O=C(Nc1cc(C(F)(F)F)ccc1Cl)c1cc(C2CC2)on1 | 2.5%
38 | CCOc1ccc(-c2cn(S(=O)(=O)c3cccc4nsnc34)nc2N)cc1 | 11.8%
39 | CCOc1ccc(N(CC(=O)NCc2ccc(OC)cc2)S(=O)(=O)c2c(C)noc2C)cc1 | 3.7%
40 | CCOc1cc(C(=O)N2CCc3cc(OC)c(OC)cc3C2)ccc1OC(F)F | 60.5% (active)
41 | Cc1noc(C)c1S(=O)(=O)N1CCCC(C(=O)Nc2nccs2)C1 (configuration not stated) | -3.8%
42 | COc1ccc(S(=O)(=O)N2CCOCC2)cc1C(=O)Nc1nc2ccccc2s1 | -17.7%
43 | Cc1cc2c(=O)n(C)c(SCC(=O)c3cc4ccccc4o3)nc2s1 | -6.7%
44 | COc1ccccc1C(=O)Oc1ccc(N2C(=O)CCC2=O)cc1 | -3.5%
45 | CC(=O)C1C(c2cccc(Oc3ccccc3)c2)NC(=O)NC1(O)C(F)(F)F (configuration not stated) | -16.2%
46 | CC(=O)c1c(N)n(C)c(=O)n(C)c1=O | 1.2%
47 | O=C(NCc1ccc2c(c1)OCO2)C1CCCN(S(=O)(=O)c2cccs2)C1 (configuration not stated) | -2.9%
48 | CN(CCC#N)c1ncnc2scc(-c3ccccc3)c12 | 11.5%
49 | C/C(=N\O)C1(C)N(O)C(C)(C)C(c2ccc(Br)cc2)=[N+]1[O-] (configuration not stated) | -14.2%
50 | CCOC(=O)CSc1nnc(CNC(=O)c2ccco2)n1-c1ccc(F)cc1 | 5.9%

Row | Structure (SMILES) | inhibition
51 | O=C1c2cccnc2C(=O)N1Cc1cccs1 | -0.8%
52 | N#CC1=C(N)C(C#N)(C#N)[C@H](c2ccsc2)[C@H]2COCC=C12 | -8.8%
53 | Cc1ccc(C(c2nnnn2C(C)(C)C)N2CCc3ccccc3C2)cc1 (configuration not stated) | -4.5%
54 | COc1ccc(-c2ccc(Nc3ccc(S(=O)(=O)N4CCCC4)cc3)nn2)cc1OC | -0.9%
55 | CCN1CCN(Cc2nc3c(c(=O)n(C)c(=O)n3C)n2CC(=O)c2ccccc2)CC1 | 4.5%
56 | COC(=O)N1CN(C(=O)OC)CN(C(=O)OC)C1 | -7%
57 | COc1ccccc1NC(=O)CSc1nc2sc(C)c(C)c2c(=O)n1Cc1ccco1 | 19.2%
58 | CC1CCCC(C)N1CCCNC(=O)c1cc2c(=O)n(C)c3ccccc3c2n1C (configuration not stated) | 1.7%
59 | COc1cccc(NC(=O)Nc2nnc(N3CCCCC3C)s2)c1 (configuration not stated) | 35.8%
60 | CSc1cccc(NC(=O)CSc2ccccc2)c1 | -10.6%
61 | CC1=C(C(=O)OC2CCCCC2)C(c2cccnc2)n2ncnc2N1 (configuration not stated) | -5%
62 | O=c1cc(CSc2ccc(Cl)cc2)nc(N2CCOCC2)[nH]1 | -13.7%
63 | COC(=O)c1ccc(NC(=O)CSc2nnc(Cc3cccn3C)n2-c2ccc(F)cc2)cc1 | 3.3%
64 | CCOC(=O)N1CCC(Nc2c(NCCN3CCN(c4cccc(Cl)c4)CC3)c(=O)c2=O)CC1 | 1.9%
65 | O=C(CN1CCOc2ccccc21)N1CCC(Cc2ccccc2)CC1 | 4.5%
66 | CCOC(=O)CSc1nc2c(sc(=S)n2CCc2ccccc2)c(=O)n1Cc1ccco1 | 58.2% (active)
67 | CCOC(=O)c1cnc(-n2nc(C)cc2C)nc1Nc1cccc(C(C)=O)c1 | 12.1%
68 | CCn1c2c(c3ccc(OC)cc31)CCCC2=O | -8.1%
69 | Cc1cc(NC(=O)CCC(=O)N(c2cccc(F)c2)C(C(=O)NC2CCCC2)c2ccncc2)no1 (configuration not stated) | -3.5%
70 | C/C(=C\C(=O)c1ccc(Br)cc1)N1CCCCC1 | 0.5%
71 | COc1ccc(OC)c(C(=O)CSc2nnc(-c3cccs3)o2)c1 | -4.9%
72 | CS(=O)(=O)c1ccc2nc(NC(=O)C3C4C=CC(C4)C3C(=O)O)sc2c1 (configuration not stated) | -0.7%
73 | COC(=O)c1ccc(CSc2nncn2C)cc1 | -0.1%
74 | COCCn1nnnc1C(c1cc2ccc(OC)cc2[nH]c1=O)N1CCc2ccccc2C1 (configuration not stated) | 1.8%
75 | COCCOC(=O)C1=C(C)NC(=O)CC1c1cc2c(cc1Br)OCO2 (configuration not stated) | 3.2%

Row | Structure (SMILES) | inhibition
76 | O=C(CN1CCOCC1)Nc1c(-c2ccccc2)c2cc(Br)ccc2[nH]c1=O | -10.8%
77 | CCn1c(SCC(=O)Nc2nccs2)nnc1-c1ccncc1 | -5%
78 | COc1ccc(NC(=O)c2cccc(NC(=O)c3ccco3)c2)c(OC)c1 | 5.2%
79 | Cc1ccc(-n2nc3c(c2NC(=O)c2ccc4c(c2)OCO4)CSC3)c(C)c1 | 9%
80 | Cc1nc(C)c2c(c1C(F)(F)F)-c1ccccc1C2(F)F | -9.3%
81 | CCOc1ccc(Cn2nnc(C(=O)NCc3ccccc3)c2N)cc1 | 10.3%
82 | O=C(CCn1c(=O)[nH]c2ccccc2c1=O)NCCCN1CCN(c2cccc(Cl)c2)CC1 | 37.1%
83 | C=CCSc1nnc(Cn2c(=O)sc3ccccc32)n1C | -0.5%
84 | CCCCOc1ccc(C(C)(O)CCN2CCOCC2)cc1 (configuration not stated) | 8.9%
85 | CCOC(=O)N1CCN(C(=O)C2CCCN(c3ncnc4c3sc3cccc(F)c34)C2)CC1 (configuration not stated) | 7.8%
86 | O=C(/C(=N\O)n1cncn1)c1ccc(Br)cc1Br | -1.8%
87 | Cc1cc(C(=O)Nc2c(C)n(C)n(-c3ccccc3)c2=O)cs1 | 5.4%
88 | Cn1c(C(=O)NCCCN2CCN(c3cccc(Cl)c3)CC2)cc2c(=O)n(C)c3ccccc3c21 | 47.4% (active)
89 | CC1(C)C(=O)C2(CCCCC2)C(=O)OC1c1cccs1 (configuration not stated) | -2.8%
90 | Cc1ccc(C(=O)NC2CCN(C(=O)N3CCOCC3)CC2)cc1 | -11.8%
91 | COc1ccc(CCN2C(=O)c3[nH]nc(-c4ccccc4O)c3C2c2ccc(C)cc2)cc1OC (configuration not stated) | 54.6% (active)
92 | O=S(=O)(Nc1nccs1)c1ccc2c(c1)OCCO2 | -0.3%
93 | Cc1cc(C(=O)OCC(=O)c2c(N)n(C)c(=O)n(C)c2=O)c(C)o1 | -7.9%
94 | CCc1nnc(NC(=O)c2nc3nccc(C)n3n2)s1 | -1.7%
95 | Cc1ccc(-c2noc(CN3CCN(Cc4ccccc4)CC3)n2)cc1 | -3.3%
96 | CN1C(=O)c2ccccc2C(C(=O)NCCCN2CCCC2)C1c1c[nH]c2ccccc12 (configuration not stated) | -6.4%
97 | Cc1ccc2nc(NC(=O)C3CCN(S(=O)(=O)c4ccc5c(c4)oc(=O)n5C)CC3)sc2c1 | 1.8%
